Screening results: PubChem, National Center for Advancing Translational Sciences (NCATS)
MARV entry inh: qHTS for inhibitors of binding or entry into cells for Marburg Virus; Marburg virus pseudotyped entry inhibition, cell reporter; Potency, µM (doses to about 37.8 µM), inactives show at the highest dose activity change, negative = inhibition, usual class: inhibitors; 1.8% of 300,000 active; AID 540276, 2011; calls by dose curve; tested in HEK293 cells
VACV mCherry inh: qHTS for Stage-Specific Inhibitors of Vaccinia Orthopoxvirus: mCherry Reporter Primary qHTS; Vaccinia virus mCherry reporter infection, fluorescence; Potency, µM (doses to about 36.5 µM), for inactives: at the highest dose activity change, negative = inhibition, most hits filed as inhibitors; 0.63% of 310,000 active; calls by dose curve; tested in A549 cells; note: nearly all actives have a fitted effect of over 35% in size
LASV entry inh: qHTS for Inhibitors of binding or entry into cells for Lassa Virus. 1.2% of 300,000 active. Potency, µM (doses to about 37.9 µM), inactives show top-dose activity change, negative = inhibition, usual class: inhibitors. Lassa virus pseudotype entry inhibition, cell reporter; calls by dose curve; tested in HEK293 cells; note: nearly all actives have a fitted effect of over 50% in size
FMDV inh: High Throughput Screening for Foot and Mouth Disease Virus Antivirals; FMDV antiviral cell-based qHTS; Potency, µM (doses to about 57.9 µM), inactives show at the highest dose activity change, negative = inhibition, most hits filed as inhibitors; 1.2% of 410,000 active; AID 1159524, 2015; calls by dose curve; tested in HEK293T cells; note: read-out not given here; nearly all actives have a fitted effect of over 45% in size
VACV Venus inh: qHTS for Stage-Specific Inhibitors of Vaccinia Orthopoxvirus: Venus Reporter Primary qHTS. Vaccinia virus Venus reporter expression, fluorescence. Potency, µM (doses to about 36.5 µM), for the others: top-dose activity change, negative = inhibition, most hits filed as inhibitors. 0.46% of 330,000 active. AID 720580, 2013; calls by dose curve; tested in A549 cells; note: nearly all actives have a fitted effect of over 30% in size
HCV inhibitor: qHTS Assay for Inhibitors of Hepatitis C Virus (HCV). Potency, µM (top dose mostly 41.8 µM), for the others: top-dose activity change, negative = inhibition, hits mostly inhibitors. 3.4% of 340,000 active. Huh7.5.1 HCVcc-Cre infection, luciferase reporter, 44 h; active = well fitted inhibition curve with a large enough effect; inconclusive = small, poorly fitted or top-dose-only effect, or another doubt; inactive = no such curve, though single readings can be large or run the other way
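Antiviral activity was scored by luciferase reporter output from cells infected with HCVcc-Cre (~0.5 moi) in presence of compound, 44 h infection period, cells seeded 1,000/well 4 h prior.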
The depositor's hits bear a star; i = inactive; ? = inconclusive; · = no result shown; ! = not active in a repeat; [ ] = dose if it differs, or a comment. Most compounds without a hit are left out; they make up all but 5.3% or so of the library. % is set by controls: 0 for no effect and ±100 for the full control effect; potency is the fitted concentration of half-maximal effect.

SMILES	MARV entry inh	VACV mCherry inh	LASV entry inh	FMDV inh	VACV Venus inh	HCV inhibitor
CCN(CC)S(=O)(=O)c1cccc(NC(=O)COc2ccc(C#N)cc2OC)c1	-6%	-26%	0%	?	-21%	?
CCOC(=O)c1c(Nc2ccc(F)cc2)nnc(-c2ccccc2)c1-c1ccccc1	?	5%	?	?	-1%	·
CCC(NC(=S)NCc1ccc(F)cc1)c1ccc(C)cc1 (centres undefined)	10µM*	-24%	?	3%	-8%	-16%
O=C(Nc1ccc2nc(C3CC3)n(Cc3ccc(F)cc3)c(=O)c2c1)c1ccco1	-29%	?	?	-20%	?	22µM*
Cc1nc2c(ccc3c2ccc2nc(C)sc23)s1	?	·	9%	26%	-6%	13%
Clc1ccccc1Nc1nnc(-c2ccncc2)s1	?	i	5µM*	?	-9%	-19%
O=C(NC1C=CS(=O)(=O)C1)c1sc2ccccc2c1Cl (centres undefined)	21µM*	10µM*	?	·	?	?
CCn1c(-c2nonc2N)nc2ccncc21	·	·	-6%	·	·	·
Cc1ccc([S+](=O)([O-])N[C@@H]2COC(=O)CC=C[C@H](C)COC(=O)N[C@@H](C)C(=O)CC=C[C@H]2C)cc1	11%[14.2 µM]	·	·	·	·	·
CC(=O)N(c1ccccc1)C1CC(C)N(C(=O)c2ccccc2)c2ccccc21 (centres undefined)	?	i	-22%	?	-22%	-29%
O=C(O)c1cc2c([nH]c1=O)CCCC2	1%[46.1 µM]	-7%	2%	-16%	-10%	-1%
CCn1cc([N+](=O)[O-])c(C(=O)N2N=C(c3ccc(Cl)c(Cl)c3)CC2c2ccccc2O)n1 (centres undefined)	?	-29%	-30%[46.1 µM]	-11%	?	?
COc1ccc(S(=O)(=O)N2CCCCC2)cc1NC(=O)c1ccc2ccccc2n1	?	-11%	5%	20%	-10%	?
COc1ccc(NS(=O)(=O)c2ccc(N3CCOCC3)c(N)c2)cc1	·	·	·	?	·	6.3µM*
CCCc1cc(C(=O)Nc2ccc(C(=O)c3ccc(F)cc3)cc2)n(C)n1	·	·	·	?	·	10µM*
COc1ccc(S(=O)(=O)N(C)CC(=O)Nc2ccc(C)cc2)cc1OC	·	·	·	-22%	·	-7%
O=C(Nc1nc2cc3c(cc2s1)OCCO3)c1ccco1	0.79µM*	?	0.79µM*	?	?	?
COc1ccc(NC(=O)N(C2CCCCC2)C2CCN(C(C)C)CC2)c(OC)c1	?	-16%	-14%	-6%	-3%	3.5µM*
C/C(=N\NC(=O)COc1ccc(C(C)(C)C)cc1)c1ccc(-n2ccnc2)cc1	8%	?	?	?	?	-27%
N#C/C(=N\Nc1cccc(Cl)c1)C(=O)c1ccccc1	?	·	?	18%	·	?
Cc1cc(C)n(-c2ccc(C(=O)Nc3ccc(S(=O)(=O)NCc4ccco4)cc3)cc2)n1	13µM*!	?	?	?	?	3.5µM*
COc1ccc(O)c(C(=O)CC(=O)c2ccc(F)cc2)c1	13µM*	-2%	10µM*	0%	-10%	-8%
N/C(CCN1CCCCC1)=N\O	-5%	·	·	·	·	·
O=C(NCCc1ccccn1)C1CC12CCN(C(=O)c1ccccc1Cl)CC2 (centres undefined)	·	-1%	·	-12%	-20%	·
Cc1noc(C)c1S(=O)(=O)N(C)C[C@H]1Oc2c(NS(=O)(=O)c3cn(C)cn3)cccc2C(=O)N([C@H](C)CO)C[C@@H]1C	·	-11%	·	2%	-10%	?
SMILES	MARV entry inh	VACV mCherry inh	LASV entry inh	FMDV inh	VACV Venus inh	HCV inhibitor
O=C(CCN1CCC2CCC(C2)C1)c1ccccc1 (centres undefined)	1%	-12%	14%	?	8%	16%
CCOC(=O)/C(=N/Nc1ccc(C)cc1)S(=O)(=O)c1ccc(Cl)cc1	?	i	7%	53%	-3%	-8%
CCN1CCCC1CNC(=O)c1ccc2c(c1)N(Cc1ccccc1F)C(=O)c1ccccc1S2(=O)=O (centres undefined)	·	·	·	35%	·	10µM*
O=C1[C@H](Cc2ccccc2)NC/C=C\C[C@@H](c2ccc(Cl)cc2)N1Cc1ccccc1	·	0%	·	·	-13%	·
O=C(NCc1ccco1)c1ccc(S(=O)(=O)N2CCCc3ccccc32)cc1	?	i	16µM*	-28%	-19%	16%
CCCOc1ccc(CC2CCC(=O)NC2=O)cc1 (centres undefined)	·	·	·	11µM*	·	8%
COc1cc(C2=NOC(C(=O)N3CCCc4ccccc43)C2)cc(OC)c1OC (centres undefined)	-16%	·	-12%	-7%	·	2µM*
N/C(=N\NS(=O)(=O)c1ccccc1C(F)(F)F)c1ccccn1	·	·	·	43%	·	13%
Cc1cccc(N=C2NC(=O)/C(=C/c3cccn3C)S2)c1C	8.9µM*	-23%	?	4%	1%	?
C/C(=C\c1ccc(N(C)C)cc1)[N+](=O)[O-]	5.2µM*	·	?	14µM*	·	?
COc1ccc(CCNC(=O)c2ccc3c(c2)N(Cc2ccc(F)cc2)C(=O)CS3)cc1OC	·	-12%	?	?	-12%	·
C[C@@H](C(=O)NC1CCCC1)N1C(=O)N2CCc3c([nH]c4ccccc34)[C@@]2(C)C1=O	·	-12%	·	-39%	-13%	10µM*
O=C(CC1NCCc2ccccc21)Nc1ccc(Oc2ccccc2)cc1 (centres undefined)	?	-16%	6%	?	-11%	11µM*
COc1ccccc1NC(=O)Cn1c(=O)n(Cc2ccco2)c(=O)c2oc3ccccc3c21	·	-9%	-6%[46.1 µM]	?	-9%	·
CCOc1c2c(c(-c3ccc4c(c3)OCO4)c3cc(OC)c(OC)cc13)C(=O)OC2	·	?	·	·	4µM*	·
COCC(C)n1c(C)cc(C(=O)CSc2nc(C)c(C)c(C)n2)c1C (centres undefined)	-4%	·	·	-16%	·	10µM*
CCc1ccc(-n2nc(C)c3c(C)cc(=O)n(CC(=O)Nc4ccc(C(C)=O)cc4)c32)cc1	·	?	8%[46.1 µM]	-8%	?	·
